Screen size: about 220,000 compounds; about 2,000 (0.91%) were called active. Roughly 2% stayed inconclusive and do not appear here. No stated cut-off is given here; in the data, inconclusive means inhibition above about 80% without an active follow-up result; inactive means below that; test concentration not stated here. Not all results are given here. Potency and affinity values are given separately.
Test: M. tuberculosis H37Rv growth inhibitors, H37Rv strain (AID 1626);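 further: bacteria incubated seven days before Alamar blue readout; 0% = bacteria only wells and 100% = bacteria with antibiotic wells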
Settings: active compounds read high, concentration not given here

| SMILES | inhibition |
| --- | --- |
| COc1ccc(NC(=O)N/C=C/c2ccccc2)cc1 | -0.86% (inactive) |
| COc1cc(C(C[N+](=O)[O-])c2c(N)n(C)c(=O)n(C)c2=O)ccc1O (stereo not given) | 1.8% (inactive) |
| COc1ccccc1C(C[N+](=O)[O-])c1c(N)n(C)c(=O)n(C)c1=O (stereo not given) | 40.8% (inactive) |
| CCCOc1cccc(C2C(C(=O)c3ccco3)=C(O)C(=O)N2CCN(CC)CC)c1 (stereo not given) | -7.15% (inactive) |
| CC(C(=O)N1CCCC1)N1CCN(c2ccccc2O)CC1 (stereo not given) | -5.08% (inactive) |
| C/C(O)=C(\N=Nc1cc(C)ccc1O)C(N)=O | 0.25% (inactive) |
| Cc1ccc(Cn2ccc(NC(=O)c3cc(C4CC4)on3)n2)cc1 | -5.45% (inactive) |
| COc1ccc(Cn2c(C(C)C)nc3sc4ccccc4c(=O)c3c2=O)cc1 | 17.7% (inactive) |
| CCc1nc2sc3ccccc3c(=O)c2c(=O)n1CCOC | -3.87% (inactive) |
| O=C(COc1ccccc1Br)Nc1ccccc1C(F)(F)F | 1.69% (inactive) |
| COc1ccc2[nH]c3c(NCCC4=CCCCC4)ncnc3c2c1 | 50.8% (inactive) |
| O=c1c2[nH]c3ccccc3c2ncn1CCC1=CCCCC1 | -3.83% (inactive) |
| CCNC(=S)NNC(=S)NCc1ccccc1 | -6.54% (inactive) |
| CCOC(=O)c1ccc(NC(C)=O)c([N+](=O)[O-])c1 | -0.43% (inactive) |
| CCCNc1ccc(C(=O)OCC)cc1[N+](=O)[O-] | -2.78% (inactive) |
| COc1cc(S(N)(=O)=O)c(OC)cc1N | -5.42% (inactive) |
| COC(=O)CCn1nc(-c2ccc(Cl)cc2)c2ccccc2c1=O | 0.44% (inactive) |
| CCCNC(=O)C1CCN(S(=O)(=O)c2cccc3nonc23)CC1 | 3.34% (inactive) |
| O=C(NCc1cccs1)C(=O)NCC(c1ccco1)N1CCN(c2ccccc2F)CC1 (stereo not given) | 4.89% (inactive) |
| CC(=O)Nc1ccc(C(=O)Nc2nc(-c3ccccn3)cs2)cc1 | 0.25% (inactive) |
| CC1CC1C(=O)Nc1nc(-c2ccc(Cl)s2)cs1 (stereo not given) | 9.3% (inactive) |
| Cc1ccnc2nc(C(=O)Nc3nc(-c4ccccn4)cs3)nn12 | -1.5% (inactive) |
| O=C(/C=C\c1ccco1)Nc1nc(-c2ccccc2)cs1 | 9.29% (inactive) |
| CC1CC1C(=O)Nc1nc(-c2ccccc2)cs1 (stereo not given) | -12.6% (inactive) |
| O=C(/C=C/c1ccco1)Nc1nc(-c2ccccc2)cs1 | 9.68% (inactive) |

| SMILES | inhibition |
| --- | --- |
| Cc1csc(NC(=O)C2CCCC2)n1 | -11.7% (inactive) |
| C[C@@H](C(=O)Nc1nc(-c2ccccn2)cs1)N1C(=O)C2CCCCC2C1=O (stereo not given in full) | 1.46% (inactive) |
| O=C(NCc1ccc(F)cc1)C1CCCN(S(=O)(=O)c2cccc3nsnc23)C1 (stereo not given) | -3.19% (inactive) |
| NC1=NC(=O)C(Cc2cc(Cl)ccc2Cl)S1 (stereo not given) | -5.29% (inactive) |
| CCOC(=O)C1(C)NC(c2ccc(OC)c(OC)c2)C2C(=O)N(CC)C(=O)C21 (stereo not given) | -0.15% (inactive) |
| O=C(O)c1ccc(S(=O)(=O)c2ccc(Sc3ccc(C(=O)O)c(C(=O)O)c3)cc2)cc1 | -20.9% (inactive) |
| CCOC(=O)COc1ccc(S(=O)(=O)NCc2ccco2)cc1 | 10.1% (inactive) |
| Cc1cc(C(=O)N2CCOCC2)c(C)o1 | -4.61% (inactive) |
| COCCOc1ccc(C(F)(F)F)cc1NC(=O)c1ccc(C)cc1 | 2.93% (inactive) |
| CCN1C(=O)CC(c2ccco2)Sc2ccccc21 (stereo not given) | 4.45% (inactive) |
| O=P(O)(O)C12CC3CC(CC(C3)C1)C2 | 1.57% (inactive) |
| O=C(/C=C/c1cccc([N+](=O)[O-])c1)NCCSCc1ccc(Cl)cc1 | 11.2% (inactive) |
| CC(C)(C)c1cc(C(=O)NCC(=O)OCC(=O)c2cccc([N+](=O)[O-])c2)cc(C(C)(C)C)c1 | -4.29% (inactive) |
| Cc1cccc([N+](=O)[O-])c1NC(=O)CN(Cc1ccccc1)Cc1ccccc1 | -0.69% (inactive) |
| CN(CCc1ccccn1)c1ncnc2[nH]ncc12 | 2.15% (inactive) |
| COc1cccc2sc(NN)nc12 | 7.32% (inactive) |
| CC(=O)Nc1ccc(-c2csc(NC(=O)C3CC(=O)N(c4ccc5c(c4)OCCO5)C3)n2)cc1 (stereo not given) | -1.99% (inactive) |
| COc1cccc2sc(Nc3nc(-c4ccncc4)cs3)nc12 | 1.36% (inactive) |
| Cc1csc(NC(=O)c2ccc(Cl)cc2[N+](=O)[O-])n1 | -4.05% (inactive) |
| O=C(NCc1ccccn1)c1ccc(Br)s1 | -0.44% (inactive) |
| COc1ccc(-c2csc(NC(=O)C3CC(=O)N(c4ccc5c(c4)OCCO5)C3)n2)cc1 (stereo not given) | 28% (inactive) |
| O=C(Nc1nccs1)c1cc(Cl)ccc1[N+](=O)[O-] | 3.23% (inactive) |
| O=C(Nc1nc(-c2cc(Cl)sc2Cl)cs1)c1ccc(Br)s1 | 1.52% (inactive) |
| Cc1ccc(C(=O)Nc2nc(-c3cc(Cl)sc3Cl)cs2)cc1 | 3.4% (inactive) |
| COc1ccccc1C(=O)Nc1c(C)cc(Br)cc1C | 21.1% (inactive) |

| SMILES | inhibition |
| --- | --- |
| CCCN1C(=O)C(O)(CC(=O)c2cccc(OC)c2)c2ccccc21 (stereo not given) | -1.3% (inactive) |
| O=C(O)c1ccc(N2C(=O)CC(SC(=NCc3ccc4c(c3)OCO4)Nc3ccccc3)C2=O)cc1 (stereo not given) | 1.43% (inactive) |
| CCc1ccc(NC(=O)c2cnn(-c3ccccc3)c2C)cc1 | 1.29% (inactive) |
| COc1ccc(-n2c(Cc3cccs3)nnc2SCC(=O)Nc2ccc3c(c2)OCCO3)cc1 | -1.02% (inactive) |
| COc1ccc(-c2cc(C(=O)NC3CCCC3)no2)cc1OC | 9.4% (inactive) |
| O=[N+]([O-])c1cccc(-c2nnc(CNC3CC3)o2)c1 | 1.99% (inactive) |
| CC(C)c1ccc(OCC(=O)N2CCCCCC2)c(Br)c1 | 4.07% (inactive) |
| Cc1ccc(NC(=O)C2CC(=O)Nc3nncn32)cc1 (stereo not given) | -5.26% (inactive) |
| Cc1c(Cl)cccc1S(=O)(=O)Nc1ccnn1C | -14.5% (inactive) |
| c1ccc(-c2csc(Nc3cccnc3)n2)nc1 | 10.1% (inactive) |
| O=C(CCSc1ccccc1)Nc1nccs1 | 3.44% (inactive) |
| c1ccc(Nc2nc(-c3ccncc3)cs2)cc1 | 5.87% (inactive) |
| O=C(Nc1ccccn1)C12CC3CC(C1)CC(C(=O)Nc1ccccn1)(C3)C2 | -2.92% (inactive) |
| O=C(CN1C(=O)CCC1=O)Nc1nc(-c2ccccn2)cs1 | 2.51% (inactive) |
| O=C(CCS(=O)(=O)c1ccccc1)Nc1nc(-c2ccccn2)cs1 | 73.5% (inactive) |
| O=C(Nc1nc(-c2nc3ccccc3s2)cs1)C1CC1 | 7.59% (inactive) |
| O=C(Nc1nccs1)C12CC3CC(C1)CC(C(=O)Nc1nccs1)(C3)C2 | 1.25% (inactive) |
| O=c1[nH]c(N2CCOCC2)nc2ncn(Cc3ccccc3)c12 | -3.03% (inactive) |
| COc1ccc(NS(=O)(=O)c2ccc(Cl)c(C(=O)O)c2)cc1S(=O)(=O)N1CCCCC1 | -7.19% (inactive) |
| O=c1[nH]c(N2CCc3ccccc3C2)nc2c1CCC2 | -0.21% (inactive) |
| CCOC(=O)N1CCN(c2ccc([N+](=O)[O-])cc2F)CC1C (stereo not given) | 9.74% (inactive) |
| CCCCn1c(CNC(C)=O)nc2ccccc21 | 1.64% (inactive) |
| COC(=O)c1[nH]c2cc(C)ccc2c1NC(=O)CN1CCN(c2ccccc2OC)CC1 | 45% (inactive) |
| CCC(C)NC(=S)Nc1ccc(F)cc1 (stereo not given) | 0.18% (inactive) |
| CCc1nnc(NC(=O)C(NC(=O)c2ccccc2Cl)C(C)C)s1 (stereo not given) | 3.06% (inactive) |

| SMILES | inhibition |
| --- | --- |
| Cc1csc(NC(=O)C(NC(=O)c2ccccc2F)C(C)C)n1 (stereo not given) | 5.45% (inactive) |
| CCOC(=O)c1sc(=NC(=O)/C=C/c2ccccc2)n(C)c1C | -0.27% (inactive) |
| COc1ccc(/C(N)=N/OC(=O)c2ccc3c(c2)OCO3)cc1 | 3.21% (inactive) |
| O=[N+]([O-])c1cccc(Cl)c1CSc1ccccn1 | 0.94% (inactive) |
| O=C(CCCn1cnc([N+](=O)[O-])n1)Nc1cccc(Cl)c1Cl | 1.24% (inactive) |
| O=[N+]([O-])c1ncn(Cc2ccccc2Cl)n1 | 3.07% (inactive) |
| O=C(COC(=O)/C=C/c1ccccc1)Nc1cc(C(F)(F)F)ccc1N1CCOCC1 | -0.9% (inactive) |
| CC(C)N(Cc1cn(C)nc1-c1cccc(Cl)c1)Cc1nccn1C | 7.78% (inactive) |
| CN1CCC(=NNC(=O)COc2ccc(Cl)cc2)CC1 | 2.45% (inactive) |
| COc1ccccc1OCC(=O)NNc1c2ccccc2nc2ccccc12 | -2.19% (inactive) |
| O=[N+]([O-])c1ccc2c(c1)oc1ccccc12 | -1.07% (inactive) |
| Nc1ccc2oc3ccc(N)cc3c(=O)c2c1 | 3.5% (inactive) |
| Cc1cc(NC(=O)c2ccc3c(c2)C(=O)N(CC(C)C)C3=O)no1 | 1.19% (inactive) |
| COc1ccc(-c2noc(CSc3nnc(CCc4ccccc4)n3-c3ccccc3)n2)cc1OC | 6.96% (inactive) |
| CCOc1ccccc1CNc1ccc(O)cc1 | -6.88% (inactive) |
| Fc1cccc(COc2ccccc2CNc2ccccc2)c1 | 15.2% (inactive) |
| COc1ccc(-n2nnnc2SCC(=O)Nc2nc3c(s2)CCCC3)cc1 | -4.11% (inactive) |
| COc1ccc(C(=O)NCCN2C(=O)S/C(=C\c3cccnc3)C2=O)c(OC)c1OC | 8.22% (inactive) |
| Cc1ccccc1OCCCc1c(C)n[nH]c1C | 33% (inactive) |
| Cc1cccc(OCCCc2c(C)n[nH]c2C)c1 | 1.52% (inactive) |
| Cc1n[nH]c(C)c1CCCOc1ccccc1 | -17.6% (inactive) |
| Cc1cccc(C)c1OCCCCc1c(C)n[nH]c1C | 78.5% (inactive) |
| Cc1n[nH]c(C)c1CCOc1ccc(C(C)C)cc1 | -3.37% (inactive) |
| Cc1n[nH]c(C)c1CCCCOc1ccccc1 | -2.76% (inactive) |
| Cc1nc(NC(=O)COC(=O)c2ccc(S(=O)(=O)N3CCc4ccccc4C3)cc2)c(Cl)cc1Cl | -3.47% (inactive) |

Reference: PubChem BioAssay AID1626 (SRMLSC, 2009)
